{"source": "ChEMBL document CHEMBL1157539", "about": "“Thousands of chemical starting points for antimalarial lead identification” (Nature, 2010)"}
{"system": "Plasmodium falciparum", "test": "GSK_TCMDC: Inhibition of Plasmodium falciparum 3D7 in whole red blood cells, using parasite LDH activity as an index of growth. Test compounds present at 2uM", "assay_type": "functional", "units": {"Inhibition": "%"}}
{"smiles": "CCN1CCN(CCCCNc2c3ccccc3nc3ccccc23)CC1.Cl", "Inhibition": 100}
{"smiles": "COc1ccc2c(NN=Cc3ccc(F)cc3)ccnc2c1", "Inhibition": 100}
{"smiles": "Br.COc1ccc(OCCCCON2C(=N)N=C(N)NC2(C)C)cc1", "Inhibition": 92}
{"smiles": "O=C(NCCc1cccc(Cl)c1Cl)c1ccc(N2CCN(c3ccncc3)CC2)nc1.O=C(O)C(F)(F)F", "Inhibition": 100}
{"smiles": "CCCCCC(=O)NCC(NCCCNc1cc(=O)c2ccccc2[nH]1)c1cc(Br)cc(Br)c1", "note": "(stereo not given)", "Inhibition": 96}
{"smiles": "Cc1cc(=O)[nH]c(-n2nc(C)cc2NC(=O)C(c2ccccc2)c2ccccc2)n1", "Inhibition": 96}
{"smiles": "CS(=O)(=O)c1cccc(-c2cnc(N)c3cc(-c4cccc(F)c4)ccc23)c1", "Inhibition": 97}
{"smiles": "CS(=O)(=O)c1cccc(-c2cnc(N)c3cc(-c4ccc5c(c4)OCO5)ccc23)c1.O=CO", "Inhibition": 91}
{"smiles": "COc1ccccc1/C=C/C(=O)NCCC1CCN(CCCCCNC(=O)/C=C/c2ccc(Cl)c(Cl)c2)CC1", "Inhibition": 94}
{"smiles": "O=C(C=Cc1ccc(Cl)c(Cl)c1)NCCCCCN1CCC(CCCNS(=O)(=O)c2ccc(Br)cc2)CC1", "Inhibition": 93}
{"smiles": "CC(CN1CCN(C)CC1)C(=O)Nc1cccc(-c2cccc(-c3nc4cc(F)ccc4[nH]3)c2)c1", "note": "(stereo not given)", "Inhibition": 100}
{"smiles": "Cc1cc(C2CCN(CCCCNC(=O)c3ccc(NC(=O)c4ccc(Cl)cc4)cc3)CC2)c(C)cc1OC(C)C.Cl", "Inhibition": 100}
{"smiles": "CC(CN(C)C)C(=O)Nc1cccc(-c2cccc(-c3nc4cc(F)ccc4[nH]3)c2)c1", "note": "(stereo not given)", "Inhibition": 100}
{"smiles": "O=C(CCCCCNC(=O)c1ccc(O)c(-c2ccc(Cl)c(Cl)c2)c1)NC1CCCCCC1", "Inhibition": 92}
{"smiles": "CCOc1ccc(C2CCN(CCN3CCC(NC(=O)c4ccc(-c5ccc(C(F)(F)F)cc5)cc4)CC3)CC2)c(OCC2CC2)c1", "Inhibition": 99}
{"smiles": "CCCSc1nc2c(c(=O)n1CCc1ccccc1)C1(CCCC1)Cc1ccccc1-2", "Inhibition": 99}
{"smiles": "COc1cc(-c2ccc(-c3cnc(N)nc3OC)[nH]2)cc(OC)c1OC", "Inhibition": 100}
{"smiles": "CCOc1ccc(Br)cc1/C=C/C(=O)Nc1ccc(C2CCN(C)CC2)cc1", "Inhibition": 100}
{"smiles": "COc1ccccc1C1CCN(C2CCC(NC(=O)/C=C/c3ccc(F)c(F)c3)CC2)CC1", "note": "(stereo not given)", "Inhibition": 94}
{"smiles": "O=C(Nc1ccc(Cn2ncc(N3CCCNCC3)c(Cl)c2=O)cc1)Nc1cc(C(F)(F)F)cc(C(F)(F)F)c1.O=C(O)C(F)(F)F", "Inhibition": 100}
{"smiles": "Cl.O=[N+]([O-])c1ccc(-c2nc3cc(C4=NC5CCCCC5N4)ccc3[nH]2)cc1", "note": "(stereo not given)", "Inhibition": 100}
{"smiles": "O=C(C1CCCC1)N1CCOC(CCN2CCC(c3ccccc3)CC2)(c2ccc(Cl)c(Cl)c2)C1", "note": "(stereo not given)", "Inhibition": 88}
{"smiles": "Cc1nnc2c(NC(=O)NC3CCCC3)cc3ccc(-c4cccc(CN(C)C)c4)cc3n12", "Inhibition": 90}
{"smiles": "Br.COc1ccc(CCCON2C(=N)N=C(N)NC2(C)C)cc1", "Inhibition": 95}
{"smiles": "COc1cc(-c2nc(-c3ccncc3)c(-c3ccc4c(c3)CCC4=NO)[nH]2)ccc1OCCN1CCCCC1.Cl", "Inhibition": 100}
{"smiles": "CCOc1c(Br)cc(C)cc1CNCCCNc1nc2ccccc2[nH]1.Cl", "Inhibition": 93}
{"smiles": "CC(C)C[C@H](NC(=O)c1ccc(F)cc1)C(=O)N[C@H](/C=N/NC(=O)c1ccccc1)CCc1ccccc1", "Inhibition": 92}
{"smiles": "Nc1nc(Nc2cccc(Cl)c2)ncc1C(=O)NCc1ccncc1", "Inhibition": 98}
{"smiles": "CCOc1ncccc1CN1CCC(N2CCc3cc(NC(=O)c4ccco4)ccc32)C1", "note": "(stereo not given)", "Inhibition": 90}
{"smiles": "O=C(Nc1ccc(Cl)c(C(F)(F)F)c1)Nc1ccc(Cl)c(C(F)(F)F)c1", "Inhibition": 94}
{"smiles": "O=C(NCc1cccc(CN2CCOCC2)c1)c1cc(Br)cc(N2CCN(c3ccncc3)CC2)c1.O=C(O)C(F)(F)F", "Inhibition": 99}
{"smiles": "O=C(c1ccc([N+](=O)[O-])o1)N1CCC(Cc2ccc(C(F)(F)F)cc2)CC1", "Inhibition": 100}
{"smiles": "CCCCCCN1CCC(NCc2cccc(C(F)(F)F)c2)CC1.O=C(O)C(F)(F)F", "Inhibition": 100}
{"smiles": "Cl.Oc1cccc(Nc2ccnc3cc(-c4ccncc4)ccc23)c1", "Inhibition": 100}
{"smiles": "N#Cc1cccc(NC(=O)Nc2ccc(-c3csc(-c4nc5ccccc5[nH]4)c3)cc2)c1", "Inhibition": 100}
{"smiles": "CCc1ccc(CN(Cc2ccc(C)cc2)Cc2ccc(NC(C)=O)cc2)cc1", "Inhibition": 89}
{"smiles": "Cc1cccc2nc(-c3cccc(-c4cccc(NC(=O)CC5NC(=O)c6ccccc65)c4)c3)[nH]c12", "note": "(stereo not given)", "Inhibition": 92}
{"smiles": "Cc1nc2ccc3ccc(CNc4ccc(C#N)cc4)cc3c2c(=O)[nH]1", "Inhibition": 84}
{"smiles": "Cc1cccc2nc(-c3cccc(-c4ccc(NC(=O)c5cnccc5C(F)(F)F)cc4)c3)[nH]c12", "Inhibition": 100}
{"smiles": "COc1cc2nc(SCC(C)C)n(CCCn3ccnc3)c(=N)c2cc1OC", "Inhibition": 99}
{"system": "Plasmodium falciparum", "test": "GSK_TCMDC: Inhibition of Plasmodium falciparum Dd2 in whole red blood cells, using parasite LDH activity as an index of growth. Test compounds present at 2uM", "assay_type": "functional", "units": {"Inhibition": "%"}}
{"smiles": "CCN1CCN(CCCCNc2c3ccccc3nc3ccccc23)CC1.Cl", "Inhibition": 0}
{"smiles": "COc1ccc2c(NN=Cc3ccc(F)cc3)ccnc2c1", "Inhibition": 99}
{"smiles": "Br.COc1ccc(OCCCCON2C(=N)N=C(N)NC2(C)C)cc1", "Inhibition": 95}
{"smiles": "O=C(NCCc1cccc(Cl)c1Cl)c1ccc(N2CCN(c3ccncc3)CC2)nc1.O=C(O)C(F)(F)F", "Inhibition": 79}
{"smiles": "CCCCCC(=O)NCC(NCCCNc1cc(=O)c2ccccc2[nH]1)c1cc(Br)cc(Br)c1", "note": "(stereo not given)", "Inhibition": 66}
{"smiles": "Cc1cc(=O)[nH]c(-n2nc(C)cc2NC(=O)C(c2ccccc2)c2ccccc2)n1", "Inhibition": 77}
{"smiles": "CS(=O)(=O)c1cccc(-c2cnc(N)c3cc(-c4cccc(F)c4)ccc23)c1", "Inhibition": 13}
{"smiles": "CS(=O)(=O)c1cccc(-c2cnc(N)c3cc(-c4ccc5c(c4)OCO5)ccc23)c1.O=CO", "Inhibition": 23}
{"smiles": "COc1ccccc1/C=C/C(=O)NCCC1CCN(CCCCCNC(=O)/C=C/c2ccc(Cl)c(Cl)c2)CC1", "Inhibition": 0}
{"smiles": "O=C(C=Cc1ccc(Cl)c(Cl)c1)NCCCCCN1CCC(CCCNS(=O)(=O)c2ccc(Br)cc2)CC1", "Inhibition": 25}
{"smiles": "CC(CN1CCN(C)CC1)C(=O)Nc1cccc(-c2cccc(-c3nc4cc(F)ccc4[nH]3)c2)c1", "note": "(stereo not given)", "Inhibition": 78}
{"smiles": "Cc1cc(C2CCN(CCCCNC(=O)c3ccc(NC(=O)c4ccc(Cl)cc4)cc3)CC2)c(C)cc1OC(C)C.Cl", "Inhibition": 92}
{"smiles": "CC(CN(C)C)C(=O)Nc1cccc(-c2cccc(-c3nc4cc(F)ccc4[nH]3)c2)c1", "note": "(stereo not given)", "Inhibition": 94}
{"smiles": "O=C(CCCCCNC(=O)c1ccc(O)c(-c2ccc(Cl)c(Cl)c2)c1)NC1CCCCCC1", "Inhibition": 3}
{"smiles": "CCOc1ccc(C2CCN(CCN3CCC(NC(=O)c4ccc(-c5ccc(C(F)(F)F)cc5)cc4)CC3)CC2)c(OCC2CC2)c1", "Inhibition": 65}
{"smiles": "CCCSc1nc2c(c(=O)n1CCc1ccccc1)C1(CCCC1)Cc1ccccc1-2", "Inhibition": 53}
{"smiles": "COc1cc(-c2ccc(-c3cnc(N)nc3OC)[nH]2)cc(OC)c1OC", "Inhibition": 54}
{"smiles": "CCOc1ccc(Br)cc1/C=C/C(=O)Nc1ccc(C2CCN(C)CC2)cc1", "Inhibition": 71}
{"smiles": "COc1ccccc1C1CCN(C2CCC(NC(=O)/C=C/c3ccc(F)c(F)c3)CC2)CC1", "note": "(stereo not given)", "Inhibition": 9}
{"smiles": "O=C(Nc1ccc(Cn2ncc(N3CCCNCC3)c(Cl)c2=O)cc1)Nc1cc(C(F)(F)F)cc(C(F)(F)F)c1.O=C(O)C(F)(F)F", "Inhibition": 29}
{"smiles": "Cl.O=[N+]([O-])c1ccc(-c2nc3cc(C4=NC5CCCCC5N4)ccc3[nH]2)cc1", "note": "(stereo not given)", "Inhibition": 30}
{"smiles": "O=C(C1CCCC1)N1CCOC(CCN2CCC(c3ccccc3)CC2)(c2ccc(Cl)c(Cl)c2)C1", "note": "(stereo not given)", "Inhibition": 77}
{"smiles": "Cc1nnc2c(NC(=O)NC3CCCC3)cc3ccc(-c4cccc(CN(C)C)c4)cc3n12", "Inhibition": 25}
{"smiles": "Br.COc1ccc(CCCON2C(=N)N=C(N)NC2(C)C)cc1", "Inhibition": 94}
{"smiles": "COc1cc(-c2nc(-c3ccncc3)c(-c3ccc4c(c3)CCC4=NO)[nH]2)ccc1OCCN1CCCCC1.Cl", "Inhibition": 80}
{"smiles": "CCOc1c(Br)cc(C)cc1CNCCCNc1nc2ccccc2[nH]1.Cl", "Inhibition": 5}
{"smiles": "CC(C)C[C@H](NC(=O)c1ccc(F)cc1)C(=O)N[C@H](/C=N/NC(=O)c1ccccc1)CCc1ccccc1", "Inhibition": 61}
{"smiles": "Nc1nc(Nc2cccc(Cl)c2)ncc1C(=O)NCc1ccncc1", "Inhibition": 29}
{"smiles": "CCOc1ncccc1CN1CCC(N2CCc3cc(NC(=O)c4ccco4)ccc32)C1", "note": "(stereo not given)", "Inhibition": 94}
{"smiles": "O=C(Nc1ccc(Cl)c(C(F)(F)F)c1)Nc1ccc(Cl)c(C(F)(F)F)c1", "Inhibition": 96}
{"smiles": "O=C(NCc1cccc(CN2CCOCC2)c1)c1cc(Br)cc(N2CCN(c3ccncc3)CC2)c1.O=C(O)C(F)(F)F", "Inhibition": 29}
{"smiles": "O=C(c1ccc([N+](=O)[O-])o1)N1CCC(Cc2ccc(C(F)(F)F)cc2)CC1", "Inhibition": 99}
{"smiles": "CCCCCCN1CCC(NCc2cccc(C(F)(F)F)c2)CC1.O=C(O)C(F)(F)F", "Inhibition": 82}
{"smiles": "Cl.Oc1cccc(Nc2ccnc3cc(-c4ccncc4)ccc23)c1", "Inhibition": 99}
{"smiles": "N#Cc1cccc(NC(=O)Nc2ccc(-c3csc(-c4nc5ccccc5[nH]4)c3)cc2)c1", "Inhibition": 97}
{"smiles": "CCc1ccc(CN(Cc2ccc(C)cc2)Cc2ccc(NC(C)=O)cc2)cc1", "Inhibition": 79}
{"smiles": "Cc1cccc2nc(-c3cccc(-c4cccc(NC(=O)CC5NC(=O)c6ccccc65)c4)c3)[nH]c12", "note": "(stereo not given)", "Inhibition": 49}
{"smiles": "Cc1nc2ccc3ccc(CNc4ccc(C#N)cc4)cc3c2c(=O)[nH]1", "Inhibition": 56}
{"smiles": "Cc1cccc2nc(-c3cccc(-c4ccc(NC(=O)c5cnccc5C(F)(F)F)cc4)c3)[nH]c12", "Inhibition": 37}
{"smiles": "COc1cc2nc(SCC(C)C)n(CCCn3ccnc3)c(=N)c2cc1OC", "Inhibition": 78}
